The text below walks through data of the antibiotic and cytotoxicity screens of Wong et al. (2023).

SMILES strings stand for the structures. Hit rate of the full screen: of about 39,000 compounds, about 3,300 (8.5%) were called active. This is one part of a sample in which actives are shown more often than they occur.

In the experiment the test system is HepG2. Put plainly: cytotoxicity call (relative viability < 0.9). As to conditions: 10 µM.
Turning to `COCC(=O)N(C)C[C@H]1Oc2cc(C#CCN(C)C)ccc2S(=O)(=O)N([C@@H](C)CO)C[C@@H]1C`, the cytotoxicity call is “inactive”.
The result for `Cc1ccc(S(=O)(=O)N(C)C[C@@H]2OCCCC[C@@H](C)Oc3ccc(NC(=O)Nc4c(C)noc4C)cc3C(=O)N([C@@H](C)CO)C[C@H]2C)cc1` reads “inactive”.
The result for `COC(=O)c1cc(=O)n2ccccc2c1C#N` reads “inactive”; that for `C=C(C(=O)O)[C@@H](CCCCCCOC(=O)C(=O)OCCCCCC[C@@H](C(=C)C(=O)O)C(=O)O)C(=O)O`, “inactive”; that for `C[C@H](CO)N1C[C@H](C)[C@H](CN(C)S(=O)(=O)c2cccs2)Oc2ccc(NS(=O)(=O)c3ccc(F)cc3)cc2CC1=O`, “inactive”.
The result for `C[C@@H]1CCCCO[C@@H](CN(C)C(=O)NC2CCCCC2)[C@H](C)CN([C@H](C)CO)C(=O)c2cc(NC(=O)NC3CCCCC3)ccc2O1` reads “inactive”; that for `CO[C@@H](CN(C)S(=O)(=O)c1ccc(C)cc1)[C@H](C)CN([C@H](C)CO)S(=O)(=O)c1cccc(Cl)c1`, “inactive”; that for `COc1ccc(-n2nc(CCC(=O)N(C)O)cc2-c2ccc(Cl)cc2)cc1`, “active”.
Consider `C[C@@H]1CN([C@@H](C)CO)C(=O)c2cccc(NC(=O)NC3CCCCC3)c2O[C@@H]1CN(C)Cc1ccc(Cl)c(Cl)c1`, for which the cytotoxicity call was “inactive”.
The result for `C[C@@H]1CN([C@@H](C)CO)C(=O)c2cc(NS(=O)(=O)c3ccc(Cl)cc3)ccc2O[C@@H]1CN(C)Cc1ccc(Cl)c(Cl)c1` reads “active”.
The result for `COc1ccc(CN(C)C[C@H]2OCCCC[C@H](C)Oc3ccc(NC(=O)Nc4ccc5c(c4)OCO5)cc3C(=O)N([C@@H](C)CO)C[C@H]2C)cc1` reads “active”.
The result for `C[C@@H]1CCCCO[C@@H](CN(C)Cc2ccc(Cl)c(Cl)c2)[C@@H](C)CN([C@@H](C)CO)C(=O)c2cc(NC(=O)NC3CCCCC3)ccc2O1` reads “active”.
As for `O=C(C[C@H]1C[C@H]2c3cc(NS(=O)(=O)c4ccc(F)cc4)ccc3O[C@H]2[C@H](CO)O1)NC1CCCCC1`, the cytotoxicity call was “inactive”.
For `C[C@@H]1CN([C@H](C)CO)C(=O)c2cccc(NC(=O)c3nc4ccccc4s3)c2O[C@H]1CN(C)Cc1ccc(C(F)(F)F)cc1`, the cytotoxicity call was “inactive”.
As for `Cc1ccc(S(=O)(=O)Nc2ccc3c(c2)C(=O)N([C@H](C)CO)C[C@@H](C)[C@@H](CN(C)C(=O)Nc2ccccc2)OCCCC[C@H](C)O3)cc1`, the entry is “inactive”.
As for `C[C@H]1CCCCO[C@@H](CN(C)C(=O)Nc2cccc3ccccc23)[C@@H](C)CN([C@@H](C)CO)C(=O)c2cc(NS(=O)(=O)c3cccs3)ccc2O1`, the entry is “inactive”; as for `COCCCNC(=O)[C@@]1(Cc2ccccc2I)c2ccccc2C(=O)N(Cc2ccccc2OC)[C@H]1c1ccc(CO)cc1`, “inactive”.
The result for `C[C@H](CO)N1C[C@H](C)[C@H](CN(C)Cc2ccc(C(=O)Nc3ccccc3N)cc2)Oc2ccc(NC(=O)C3CCCCC3)cc2CC1=O` reads “inactive”; that for `C[C@H]1CN([C@@H](C)CO)C(=O)c2cc(NS(=O)(=O)c3cn(C)cn3)ccc2O[C@@H]1CN(C)CC1CC1`, “inactive”; that for `Cc1noc(C)c1S(=O)(=O)Nc1ccc2c(c1)CC(=O)N([C@@H](C)CO)C[C@@H](C)[C@@H](CN(C)C(=O)NC1CCCCC1)O2`, “inactive”.
`COCC(=O)Nc1ccc2c(c1)C(=O)N(C)[C@H]1CC[C@H](CC(=O)N3CCc4ccccc4C3)O[C@H]1CO2`: the cytotoxicity call was “active”.
The result for `NCCSC12CC3CC(CC(C3)C1)C2` reads “inactive”; that for `CN1C(=O)c2cc(NC(=O)c3ccc(C(F)(F)F)cc3)ccc2OC[C@@H]2O[C@@H](CC(=O)NC3Cc4ccccc4C3)CC[C@H]21`, “inactive”.
